Experiment [1] relates to Human papillomavirus type 1a protein E7 (residues 44-93). The experiment in a line: small molecules binding HPV E7 44-93 – biochemical, small-molecule microarray, residues 44-93, 635 nm fluorescence, primary screen (AID 1108).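 Further: E7 fragment applied at 1 µg/mL in TBST for 1 h at 4 C; score combines spot fluorescence with its signal to noise ratio.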 Particulars: fluorescence 635 nm, higher = more signal.
Experiment [2] can be described thus: hepatitis C replication reporter changes, two-sided – Huh7 cells, luciferase reporter, HCV replication inhibitor project, primary screen (AID 1109).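 Further: huh7 hepatoma cells harbouring a luciferase neomycin HCV replicon reporter; luciferase luminescence as measure of HCV replicon replication; test concentration not given here.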 Particulars: Huh7 HCV replicon luciferase reporter, 48 h; higher = more signal.
The target of experiment [3] is Left-right determination factor 2 (Homo sapiens) (UniProt O00292). Kind of experiment: small molecules binding LEFTY2 protein – biochemical, small-molecule microarray, 635 nm fluorescence scan, primary screen (AID 1110). Particulars: higher = more signal.
Chain of Left-right determination factor 2 (Homo sapiens) (O00292 whole entry, looked up): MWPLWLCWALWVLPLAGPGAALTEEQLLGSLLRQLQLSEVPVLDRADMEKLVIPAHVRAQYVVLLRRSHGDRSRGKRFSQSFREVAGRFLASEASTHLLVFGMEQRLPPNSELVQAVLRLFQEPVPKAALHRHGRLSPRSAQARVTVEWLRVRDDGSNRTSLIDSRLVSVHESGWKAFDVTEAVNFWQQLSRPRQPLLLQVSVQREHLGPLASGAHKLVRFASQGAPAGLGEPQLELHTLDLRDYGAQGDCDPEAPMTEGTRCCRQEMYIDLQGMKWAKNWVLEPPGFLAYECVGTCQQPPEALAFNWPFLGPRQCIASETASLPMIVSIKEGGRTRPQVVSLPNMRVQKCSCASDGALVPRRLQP
Experiment [4] has as its target Calmodulin-1 (Homo sapiens) (UniProt P0DP23). Kind of experiment: small molecules binding calmodulin-1 with EGTA – biochemical, small-molecule microarray, Cy5-labelled CALM1, profiling panel (AID 1111).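 Further: labelled calmodulin applied in Tris saline Tween buffer holding calcium plus EGTA and DTT.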 The conditions noted are these: Cy5-CALM1 binding fluorescence, higher = more signal.
Experiment [5] shares this target. The experiment in a line: small molecules binding Ca-loaded calmodulin-1 – biochemical, small-molecule microarray, Cy5-labelled CALM1, plus calcium, artefact control for SMM control-protein annotation, profiling panel (AID 1112).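 Further: score merges spot fluorescence with signal to noise from triplicate slides.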 The conditions noted are these: Cy5-CALM1 binding fluorescence, higher = more signal.
The nature of experiment [6]: probe aWnt5a binding to arrayed compounds – biochemical, biotinylated probe, 635/667 nm fluorescence, primary screen (AID 1113).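 Further: score merges 667 nm fluorescence intensity with signal-to-noise per printed feature.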 Particulars: small-molecule microarray, higher = more signal.
Experiment [7] can be described thus: probe aShh binding to arrayed compounds – biochemical, biotinylated probe, 635/667 nm fluorescence, primary screen (AID 1114).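 Further: probe is biotin-labelled aShh protein from a stem cell growth factor screen; measures binding of labelled protein to compounds printed on the slide; score merges feature fluorescence at 667 nm with signal-to-noise.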 Particulars: small-molecule microarray, higher = more signal.
A short description of experiment [8]: probe aNog binding to arrayed compounds – biochemical, biotinylated probe, 635/667 nm fluorescence, primary screen (AID 1115).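 Further: probe is biotinylated aNog protein used at 0.15 µg/mL for 1 h at 4 C; z-score combines 667 nm fluorescence of each spot with its signal to noise.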 The conditions noted are these: small-molecule microarray, higher = more signal.
For experiment [9], the target named is Torsin-1A-interacting protein 1 (Homo sapiens) (UniProt Q5JTV8). Kind of experiment: compound microarray binding of lysate hLAP1 – cell lysate, small-molecule microarray, COS7 lysate, 635/667 nm fluorescence, primary screen (AID 1116). The conditions noted are these: 635 nm fluorescence, higher = more signal.
Chain of Torsin-1A-interacting protein 1 (Homo sapiens) (Q5JTV8 whole entry, looked up): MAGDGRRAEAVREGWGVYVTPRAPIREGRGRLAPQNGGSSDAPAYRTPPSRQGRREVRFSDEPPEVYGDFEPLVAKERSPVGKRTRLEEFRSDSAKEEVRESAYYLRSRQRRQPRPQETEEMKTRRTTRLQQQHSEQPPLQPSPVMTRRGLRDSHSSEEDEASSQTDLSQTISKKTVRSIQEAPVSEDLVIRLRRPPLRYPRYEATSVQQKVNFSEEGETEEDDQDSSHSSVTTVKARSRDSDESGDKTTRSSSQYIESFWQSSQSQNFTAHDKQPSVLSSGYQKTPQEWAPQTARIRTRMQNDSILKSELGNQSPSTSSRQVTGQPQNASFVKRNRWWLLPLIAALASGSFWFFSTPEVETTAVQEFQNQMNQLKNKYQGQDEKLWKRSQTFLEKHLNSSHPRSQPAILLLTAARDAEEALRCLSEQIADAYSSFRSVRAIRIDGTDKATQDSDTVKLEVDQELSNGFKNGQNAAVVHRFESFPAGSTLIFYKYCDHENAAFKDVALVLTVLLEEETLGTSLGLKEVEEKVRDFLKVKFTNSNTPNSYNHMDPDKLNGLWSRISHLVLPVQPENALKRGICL
Experiment [10] has as its target Alpha-bungarotoxin (Bungarus multicinctus) (UniProt P60615). The experiment in a line: compounds binding labelled alpha-BTX control protein – biochemical, small-molecule microarray, Alexa647 label, 635/667 nm fluorescence, artefact control for SMM control protein annotation, profiling panel (AID 1117). Particulars: alpha-BTX-A647 binding fluorescence, higher = more signal.

For a further experiment, the target named is Albumin (Bos taurus) (UniProt P02769). The experiment in a line: compounds binding labelled BSA control protein – biochemical, small-molecule microarray, Alexa647 label, 635/667 nm fluorescence, artefact control for SMM control protein annotation, profiling panel (AID 1118).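 Further: score merges 667 nm emission intensity and signal-to-noise per printed compound spot.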 The conditions noted are these: BSA-A647 binding, fluorescence 635 nm, higher = more signal.
Chain of Albumin (Bos taurus) (P02769 whole entry, looked up): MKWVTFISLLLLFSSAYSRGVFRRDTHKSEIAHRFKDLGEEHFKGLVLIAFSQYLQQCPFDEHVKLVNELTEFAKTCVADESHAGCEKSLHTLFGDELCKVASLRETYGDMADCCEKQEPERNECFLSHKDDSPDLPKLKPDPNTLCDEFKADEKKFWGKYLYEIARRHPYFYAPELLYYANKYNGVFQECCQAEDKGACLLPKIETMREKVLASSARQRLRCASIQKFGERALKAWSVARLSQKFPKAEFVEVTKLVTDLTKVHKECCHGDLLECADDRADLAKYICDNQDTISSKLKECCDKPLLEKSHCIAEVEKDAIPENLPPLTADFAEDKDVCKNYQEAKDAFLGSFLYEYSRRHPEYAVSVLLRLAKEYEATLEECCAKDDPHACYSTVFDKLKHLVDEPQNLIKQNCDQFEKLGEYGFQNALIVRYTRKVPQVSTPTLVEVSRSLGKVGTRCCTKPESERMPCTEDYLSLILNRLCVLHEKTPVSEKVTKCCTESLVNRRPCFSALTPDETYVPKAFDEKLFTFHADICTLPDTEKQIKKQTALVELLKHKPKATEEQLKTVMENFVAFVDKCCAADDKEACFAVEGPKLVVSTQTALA

Experiment [11] is described as follows: probe aXIP binding to arrayed compounds – biochemical, NeuroSMM set, 635/667 nm fluorescence, primary screen (AID 1119).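 Further: probe is the protein aXip251-270 applied at 1 µg/mL to compound-printed slides; binding of probe to printed compounds measured as 667 nm fluorescence plus signal to noise.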 Particulars: small-molecule microarray, higher = more signal, called active from +8 up or from −8 down.
A short description of experiment [12]: probe aNOTCH3 binding on compound microarray – biochemical, small-molecule microarray, 635/667 nm fluorescence, primary screen (AID 1120).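 Further: probe is a biotin-tagged antibody raised against NOTCH3 rather than NOTCH3 protein; score merges spot fluorescence near 667 nm with spot signal to noise.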 The conditions noted are these: higher = more signal.
A short description of experiment [13]: probe aNOTCH2 binding on compound microarray – biochemical, small-molecule microarray, 635/667 nm fluorescence, primary screen (AID 1121).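 Further: score merges feature fluorescence read at 667 nm with its signal to noise.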 Particulars: higher = more signal.
Experiment [14] concerns the target Carbonic anhydrase 2 (Homo sapiens) (UniProt P00918). Kind of experiment: compounds binding carbonic anhydrase 2 – biochemical, small-molecule microarray, Alexa647-labelled CAII, profiling panel (AID 1122). The conditions noted are these: CAII-A647 binding fluorescence, higher = more signal.
Experiment [15] is described as follows: COS7 lysate on small-molecule microarray, probe aHis, 635 nm (AID 1123).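 Further: z-score combines 667nm fluorescence intensity with signal-to-noise per printed compound spot.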 The conditions noted are these: COS7 cell lysate, fluorescence, higher = more signal.
The nature of experiment [16]: probe aLAP1 signal on lysate-treated microarray – cell lysate, small-molecule microarray, COS7 lysate, primary screen (AID 1124).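 Further: lysate comes from COS7 cells expressing LAP1 and is applied at 0.3 µg/mL; score merges spot fluorescence near 667 nm with signal-to-noise over triplicate slides.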 The conditions noted are these: probe aLAP1, fluorescence, higher = more signal.
Another experiment deals with Sam68 (KHDRBS1). The experiment in a line: compounds binding KHDRBS1 protein – biochemical, small-molecule microarray, 635 nm fluorescence, primary screen (AID 1125).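 Further: score merges 667 nm channel intensity with signal to noise over triplicate slides.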 Particulars: higher = more signal.
Experiment [17] has as its system Chordin-like protein 2 (CHRDL2). Kind of experiment: compounds binding chordin-like 2 – biochemical, small-molecule microarray, 635 nm fluorescence, primary screen (AID 1126).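 Further: printed compound slides probed with Chrdl2 protein at 4 µg/mL for 1 h at 4 C; score merges 667 nm emission intensity with signal to noise over three replicate slides.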 The conditions noted are these: fluorescence 635 nm, higher = more signal.
Experiment [18] has as its target Concanavalin-A (Canavalia ensiformis) (UniProt P02866). The experiment in a line: compounds binding concanavalin A lectin – biochemical, small-molecule microarray, Alexa647 label, 635 nm, artefact control for SMM control protein annotation, primary screen (AID 1127).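 Further: z combines 667 nm emission intensity with signal-to-noise across three replicate slides.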 The conditions noted are these: ConA-A647 binding fluorescence, higher = more signal.

Structures are written as SMILES. The source made the active and inactive calls.

Chain of Concanavalin-A (Canavalia ensiformis) (P02866 whole entry, looked up): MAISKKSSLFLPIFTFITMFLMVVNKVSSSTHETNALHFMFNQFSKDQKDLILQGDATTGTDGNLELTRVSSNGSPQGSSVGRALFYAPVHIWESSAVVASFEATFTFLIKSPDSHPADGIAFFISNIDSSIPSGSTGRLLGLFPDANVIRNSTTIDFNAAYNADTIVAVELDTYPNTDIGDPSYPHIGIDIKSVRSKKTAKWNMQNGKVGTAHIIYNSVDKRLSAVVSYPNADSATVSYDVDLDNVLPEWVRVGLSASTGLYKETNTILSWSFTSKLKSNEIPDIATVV
Chain of Alpha-bungarotoxin (Bungarus multicinctus) (P60615 whole entry, looked up): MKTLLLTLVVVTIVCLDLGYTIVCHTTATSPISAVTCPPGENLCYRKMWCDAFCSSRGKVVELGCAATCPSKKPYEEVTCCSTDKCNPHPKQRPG

As for `O=C1C2C=CC(C(O)C(c3ccccc3)c3ccccc3)N(n3cnnc3)C2C(=O)N1Cc1ccccc1` (stereo not given), the composite z-score in experiment [1] is 1.24; in [3] it was -0.164; in [4] it was 0.836; in [5], -0.34; in experiment [6], 0.07; in experiment [7] it was 0.184. In addition, the composite z-score is 0.976 in experiment [8]; 1.57 in [9]; 0.652 in [10]; 0.057 in the experiment with Albumin (Bos taurus); 0.116 in [12]; -0.0294 in [13]. In addition, the composite z-score in experiment [14] amounted to 0.635; in experiment [15], 2.61; in experiment [16], 0.599; in the experiment on Sam68 (KHDRBS1) it was 1.3; in experiment [17] it was 0.121; in experiment [18], 1.07. In experiment [2], this compound came in with a z-score of -0.832. Also, the composite Z-score in experiment [11] is 0.0479 (inactive).

With `C=CCOC(=O)[C@@H]1[C@H]2C(=O)O[C@H](c3ccccc3)[C@H](c3ccccc3)N2[C@H](c2ccc(OCCOC(=O)[C@@H]3C[C@@H]4C(=O)N5CCC[C@H]5C(=O)N4[C@@H]3c3ccc(O)cc3)cc2)[C@@]12C(=O)Nc1ccc(I)cc12`, the composite z-score is 1.33 in [1]; 0.761 in experiment [3]; 2.06 in experiment [4]; 0.481 in experiment [5]; -0.145 in experiment [6]; -0.0793 in experiment [7]. In addition, the composite z-score in experiment [8] was -0.331; in experiment [9] it was 1.4; in experiment [10], 0.327; with Albumin (Bos taurus), 0.71; in [12] it was -0.0831; in experiment [13], -0.145. For the same compound, the composite z-score in experiment [14] is 0.419; in experiment [15] it was 1.33; in experiment [16], -0.0072; with Sam68 (KHDRBS1), 1.19; in [17], 0.593; in experiment [18], 1.12. This compound also had a z-score in [2] of -0.64. In addition, the composite Z-score in experiment [11] was 1.23 (inactive).

Regarding `CC(C)(C)OC(=O)CC[C@@]1(C(=O)NCCN2CCOCC2)N=C(c2ccc(OCCCO)cc2)O[C@@H]1c1ccccc1N=[N+]=[N-]`, the composite z-score in experiment [1] came out at 1.32; in [3] it was 0.609; in experiment [4] it was 0.147; in experiment [5], 0.0196; in experiment [6], 0.108; in experiment [7], 0.171. The composite z-score came out at 0.991 in [8]; 0.694 in [9]; 0.783 in experiment [10]; 0.641 in the experiment with Albumin (Bos taurus); 0.375 in experiment [12]; 0.103 in experiment [13]. Besides, the composite z-score in [14] was 0.742; in experiment [15], 1.81; in [16] it was 0.0412; in the experiment on Sam68 (KHDRBS1) it was 1.33; in experiment [17], 0.178; in experiment [18] it was 0.289. Moreover, in experiment [2], the z-score was -0.291. For the same compound, in experiment [11], the composite Z-score is 0.393 (inactive).

As for `COCCOC(=O)N1C(=O)[C@@]2(c3cc(C#CC4(O)CCCCCC4)ccc31)[C@H](c1ccc(O)cc1)N1[C@H](c3ccccc3)[C@H](c3ccccc3)OC(=O)[C@H]1[C@@H]2C(=O)Nc1nc2ccccc2s1`, the composite z-score in [1] is 1.36; in [3] it was 0.463; in experiment [4], 2.01; in experiment [5], 0.516; in [6], 0.0932; in [7], -0.131. Also, the composite z-score in experiment [8] was determined as 3.16; in [9], 1.35; in experiment [10], 2.21; with Albumin (Bos taurus) it was 0.873; in [12], 0.499; in [13] it was 0.203. The composite z-score came to 0.362 in experiment [14]; 1.85 in experiment [15]; 0.552 in [16]; 1.32 in the experiment on Sam68 (KHDRBS1); 0.524 in experiment [17]; 0.785 in experiment [18]. The compound also registered a z-score in experiment [2] of -0.768. In addition, the composite Z-score in experiment [11] is 0.0656 (inactive).

Regarding `[N-]=[N+]=NCc1ccccc1[C@H]1OC(c2ccc(OCCCO)cc2)=N[C@@]1(Cc1ccccc1)C(=O)NCc1ccccc1`, the composite z-score in experiment [1] amounted to 0.296; in experiment [3], 0.0739; in experiment [4] it was 1.45; in experiment [5], 0.727; in [6], 0.075; in [7] it was 0.22. Besides, the composite z-score in [8] is 0.683; in [9], 0.881; in experiment [10], 0.761; with Albumin (Bos taurus) it was 0.882; in [12], 0.0884; in experiment [13] it was -0.283. For the same compound, the composite z-score in experiment [14] was 0.448; in [15], 2.88; in experiment [16] it was 0.444; in the experiment on Sam68 (KHDRBS1) it was 1.26; in [17], 0.547; in experiment [18], 0.824. In [2], this compound gave a z-score of -2.19. Further, the composite Z-score in [11] was -0.157 (inactive).

Regarding `COc1ccc([Si](C)(C)[C@H]2[C@H](CCn3cc([C@H](O)c4ccccc4)nn3)O[C@@]3(C(=O)N(Cc4cccc(N5CCOC5=O)c4)c4ccccc43)[C@@H]2C)cc1`, the composite z-score is 0.96 in [1]; 0.481 in experiment [3]; 0.0776 in experiment [4]; -0.182 in [5]; 0.0094 in [6]; -0.349 in experiment [7]. In addition, the composite z-score is -0.0612 in experiment [8]; 0.0061 in [9]; 0.353 in experiment [10]; -0.0478 with Albumin (Bos taurus); -0.0068 in experiment [12]; -0.301 in experiment [13]. Also, the composite z-score was 0.0191 in [14]; 0.178 in experiment [15]; -0.49 in experiment [16]; 1.07 in the experiment with Sam68 (KHDRBS1); 0.528 in experiment [17]; 0.958 in [18]. In experiment [2], the z-score was -2.36. For the same compound, in experiment [11], the composite Z-score is -0.01 (inactive).

The values above are taken from PubChem BioAssay.
